# Source: the supplement of paper PMC7156485
# How the values were obtained:
# Settings in all cases: concentration: 10 µM; 24 h
# [1] = system: HCC1569; experiment: cell number relative to DMSO (% of DMSO); higher = more cells (less growth inhibition / toxicity)
# In short: (§1)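 Using 384-well plates with 800 cells per well in RPMI plus 10% FBS, HCC1569 and TDF cells were exposed to compounds at 10 µM, in triplicate, for 24 h at 37 °C. Imaging of six fields per well at ×10 followed H1.0 and DAPI staining. The reported quantity, H1.0 nuclear intensity or cell number, is a median of replicates given as percent of the plate control, and HCC1569 values were smoothed for positional effects.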
# [2] = system: TDF; experiment: as above
# In short: as §1
# [3] = system: TDF; experiment: H1.0 immunofluorescence intensity relative to DMSO (% of DMSO); higher = stronger H1.0 induction, active = 120 or more
# In short: as §1
# [4] = system: HCC1569; experiment: H1.0 immunofluorescence intensity relative to DMSO (% of DMSO); higher = stronger H1.0 induction, active = 140 or more
# In short: as §1
# 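Throughout, for H1.0 immunofluorescence intensity relative to DMSO: TDF is a line of transformed human dermal fibroblasts of mesenchymal origin.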
# 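Throughout, for cell number relative to DMSO: TDF denotes transformed human dermal fibroblasts of mesenchymal origin.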
SMILES,cell number [1],cell number [2],H1.0 immunofluorescence intensity [3],H1.0 immunofluorescence intensity [4]
"CC(N)C(O)c1ccc(O)c(O)c1 (single isomer, unassigned; (-)) [(-)-alpha-Methylnorepinephrine]",99.4,98.5,85.9 (inactive),93.1 (inactive)
CS(=O)(=O)O.Oc1ccc2c3c1OC1c4oc5ccccc5c4CC4(O)C(C2)N(CC2CC2)CCC314 (centres undefined) [Naltriben methanesulfonate],98.1,105,92.4 (inactive),105 (inactive)
OCC1CCCN2CCCCC12 (centres undefined) [Lupinine],109,104,96.3 (inactive),84.3 (inactive)
CN1C2CCCC1CC(=O)C2.Cl,98.6,89.2,108 (inactive),94.5 (inactive)
"CC(=O)C1CCC2C3CCC4CC(O)CCC4(C)C3C(=O)CC12C (stereo not drawn) [5alpha-Pregnan-3alpha-ol-11,20-dione]",107,108,94.1 (inactive),98.7 (inactive)
CC(C)CC(NP(=O)([O-])OC1OC(C)C(O)C(O)C1O)C(=O)NC(Cc1c[nH]c2ccccc12)C(=O)[O-].[Na+].[Na+] (centres undefined) [Phosphoramidon disodium],99.6,110,90.6 (inactive),102 (inactive)
CN1C(=O)C23CC4=CC=CC(O)C4N2C(=O)C1(CO)SS3 (centres undefined) [Gliotoxin],0.969,0.3,,
Br.CCC1CN2CCc3cc(OC)c(OC)cc3C2CC1CC1NCCc2cc(O)c(OC)cc21 (centres undefined),59.6,21.4,135 (active),104 (inactive)
C[N+](C)(C)CCCCCCCCCC[N+](C)(C)C.[Br-].[Br-] [Decamethonium dibromide],101,100,91.7 (inactive),88.8 (inactive)
Fc1cc(F)c2c(c1)C1C=CCC1C(c1cccnc1)N2 (centres undefined),69.8,52.7,126 (active),169 (active)
NC(Cc1cc(O)c(O)cc1O)C(=O)O (racemic) [6-Hydroxy-DL-DOPA],98.2,96.2,97 (inactive),93.8 (inactive)
Cc1sc2c(c1C)C(c1ccc(Cl)cc1)=N[C@@H](CC(N)=O)c1nnc(C)n1-2,79.2,67.9,141 (active),220 (active)
CCCCCCCCCCCCCCCCOCC(COP(=O)([O-])OCC[N+](C)(C)C)OC(C)=O (centres undefined),96,98.3,99.6 (inactive),102 (inactive)
Cl.NNC(N)=O [Semicarbazide hydrochloride],102,111,89 (inactive),108 (inactive)
CCCn1c(C)c(C(=O)c2cccc3ccccc23)c2ccccc21,99.3,88.2,96.2 (inactive),100 (inactive)
CC(=O)NCCc1c[nH]c2ccccc12 [N-Acetyltryptamine],101,97.5,104 (inactive),94.1 (inactive)
CCOC(=O)c1ncn2c1C1CCCN1C(=O)c1cc(OC)ccc1-2 (centres undefined),103,108,88.2 (inactive),102 (inactive)
CC1OC(=O)C2CC3CCCCC3C(C=CC3CCCC(C)N3C)C12 (centres undefined) [Himbacine],103,107,92.4 (inactive),87.4 (inactive)
C=C(C)C1C2OC(=O)C1C1(O)CC3OC34C(=O)OC2C14C (centres undefined) [Picrotoxinin],105,105,95.4 (inactive),90.9 (inactive)
Nc1ncnc2c1ccn2C1OC(CO)C(O)C1O (centres undefined) [Tubericidin],42.7,32.3,118 (inactive),70.1 (inactive)
CC1=C2CC3C(CC=C4CC(O)CCC43C)C2CCC12OC1CC(C)CNC1C2C (centres undefined) [Cyclopamine],104,107,94.9 (inactive),92 (inactive)
Cl.Oc1ccc2c3c1OC1c4[nH]c5ccccc5c4CC4(O)C(C2)N(CC2CC2)CCC314 (centres undefined) [Naltrindole hydrochloride],101,99.3,96.4 (inactive),114 (inactive)
"CN1C2CCC1CC(OC(=O)c1cc(Cl)cc(Cl)c1)C2 (centres undefined) [3-Tropanyl-3,5-dichlorobenzoate]",100,106,102 (inactive),108 (inactive)
CC(=O)N1N=C(c2ccc(N)cc2)c2cc3c(cc2C[C@H]1C)OCO3,95.4,103,106 (inactive),95.8 (inactive)
